In the OligoGym collection:

These sequences were tested against BVES (assay: pooled miR-30 sensor sort-seq; sequence = guide strand). Conditions: shRNA.
Also: reference of the scale not given here.

Row | Sequence | sensor-assay potency score (higher = more potent)
1 | TTAGTCTTCTGAACAAATCTGG | 0.0292
2 | TTCTGCTCCTTCTTCTATCGGT | 0.109
3 | TCTTCTATCGGTTTCATCTTGG | 0.0355
4 | TTTCATACAAGAAAGGTTCTGA | 0.905
5 | TTCTTCTATCGGTTTCATCTTG | -0.512
6 | TTGTGCATCTGAGTTGATCTAA | 0.0688
7 | TTATCATCTGCAATAATGGTGA | -0.542
8 | ATTTGCTACATGAAAAACCAGA | -1.03
9 | TTTTTCACCTTTGTGCATCTGA | 0.533
10 | TTCCTTTTCAATCTTTACCGGT | -0.474
11 | TAGTCTTCTGAACAAATCTGGA | -1.1
12 | TTATATCCAAGGCACATCGGTA | -1.03

The sequences below were run against BZW1 in the same assay as above. Conditions: shRNA.

Row | Sequence | sensor-assay potency score (higher = more potent)
13 | TTAACTTGTTAAAAACCTGAGC | -0.612
14 | AATAATACAGTCTTGAAACTGA | 0.296
15 | TTGTGAAGTGTTCAACACTTTG | -1.21
16 | TGAAACTCCTTCTTTAACCAAA | -0.866
17 | TTATCCATGCTGACTTTCCGAA | -0.947
18 | TTTTCTAGTTTTAAAACGCTGG | -0.34
